95 compounds from PubChem BioAssay AID652141 (The Scripps Research Institute Molecular Screening Center, 2013) can be followed below.

Molecules are shown by their SMILES. Screen size: about 5,600 compounds; about 4,500 (80%) were called active. So high a share suggests a set chosen from earlier hits. The list is a sample of the results. Unmarked numbers belong to inactive results. Rule as the data show it: active = inhibition above about 10%; inactive = the rest.

The test is described as follows: inhibition of coupled GDH and TPI enzymes – biochemical, fluorescence, high throughput, artefact control for M. tuberculosis FBA inhibitor project (AID 652141). As to conditions: GDH-TPI coupled enzyme counterscreen, at 1 µM, active compounds read high. A general note: A counterscreen serves to expose hits that act by an unwanted route or on another target.
In the case of `CC(C)n1c(-c2cccs2)nc2ccccc21`, the inhibition – broadly, the relative decrease from the control value, in per cent – was 68.4% (active).

As to `COc1cccc2sc3cc(NCC[C@@H]4CCCN4C)ccc3c(=O)c12`, the inhibition was 69.2% (active).

On to `CCSc1nnc(-c2cc3c(s2)-c2ccccc2CC3)o1`, for which the inhibition was 53.8% (active).

Take `N#CC1(Nc2ccc3c4c(cccc24)CC3)CCCCC1`: the inhibition was 103% (active).

With `COc1ccc(-c2cc(C(=O)N(C)Cc3ccccc3)c3ccccc3n2)cc1`, the inhibition is -2.5%.

For the compound `COc1cc(OC)cc(C(=O)Nc2ccc(-c3nc4ccccc4o3)c(O)c2)c1`, the inhibition was 135% (active).

For `Cc1cc(C)c(-c2c(O)c3ccccc3n(C)c2=O)c(C)c1`, the inhibition is 61.1% (active).

For the compound `CCC1C(=O)c2ccccc2N(C)C1=O` (stereo not given), the inhibition was -6.39%.

As for `Cc1ccc(-c2nc3ccccc3[nH]c2=O)cc1`, the inhibition was 61.1% (active).

With `CCCc1cc(=O)n2[nH]c(C)c(-c3ccc(Cl)cc3)c2n1`, the inhibition was 108% (active).

On to `CC(=O)c1sc2nc(SCC(=O)N3CCCCC3)[nH]c(=O)c2c1C`, for which the inhibition was 55.4% (active).

On to `COCc1cc(=O)[nH]c2cc(NC(=O)C(F)(F)F)c(C)cc12`, for which the inhibition is 67.2% (active).

With `Cc1cc(C)cc(NC(=O)CSc2ccccc2)c1`, the inhibition is 58.2% (active).

With `COCCCNC(=O)/C(C#N)=C/c1c(N2CCCCCC2)nc2ccccn2c1=O`, the inhibition is 50.5% (active).

Take `COc1ccccc1N1N=C(c2cccs2)CC1c1ccccc1` (stereo not given): the inhibition was 46.6% (active).

Consider `Oc1ccccc1C1=NN(c2ccccc2)C(c2ccccc2)C1` (stereo not given), for which the inhibition is 84% (active).

Take `N#Cc1c(N2CCCCC2)nc(N)c2c(N)nc(SCC(=O)O)cc12`: the inhibition is 8.17%.

`COCc1cc(=O)oc2cc(NS(=O)(=O)c3ccc(C)cc3)ccc12`: the inhibition was 51.2% (active).

As to `COc1cccc2[nH]c(C(=O)NCCc3ccccc3)cc12`, the inhibition is 961% [above what the read-out allows, likely interference] (active).

Turning to `O=C(NCCCN1CCOCC1)c1cnn2c(-c3ccccc3)cc(-c3ccccc3)nc12`, the inhibition is 79.2% (active).

For the compound `CCCCN(CCCC)CC(O)Cn1c2ccccc2c(=O)c2ccccc21` (stereo not given), the inhibition was 87.8% (active).

In the case of `COc1ccc2[nH]c3ccc(OC)cc3c2c1`, the inhibition is 198% (active).

Take `Cc1c(Cc2ccccc2)c(=O)oc2cc(OCC(N)=O)ccc12`: the inhibition was 899% [above what the read-out allows, likely interference] (active).

Take `O=C(NCCN1CCOCC1)c1cc(-c2cccs2)nc2ccccc12`: the inhibition is -3.18%.

For `CC(=O)N1CCN(C(=O)c2cc(-c3ccc(Cl)s3)nc3ccccc23)CC1`, the inhibition is -3.53%.

Consider `O=C(Nc1cccc2ccccc12)N1CCC2(CC1)OCCO2`, for which the inhibition is 93.7% (active).

Take `CCCc1nc2oc3c(=O)[nH]cnc3c2c2c1COC(C)(C)C2`: the inhibition is 101% (active).

On to `Cc1c(OC(C)C(=O)N[C@@H](Cc2ccccc2)C(=O)O)ccc2c3c(c(=O)oc12)CCCC3` (stereo not given in full), for which the inhibition was -2.05%.

As for `CC(C)n1ncc2c(C(=O)NCc3ccccc3CN(C)C)cc(C3CC3)nc21`, the inhibition is 108% (active).

Consider `COCCNc1cc(-c2ccccc2)nc2cc(-c3cccc(F)c3)nn12`, for which the inhibition was 133% (active).

For `COC(=O)c1cc(-c2cccs2)nc2ccccc12`, the inhibition is 96.2% (active).

`COc1ccc(NC(=O)N2CCC(Cc3ccccc3)CC2)cc1`: the inhibition was 23.6% (active).

Regarding `O=C(CN1C(=O)c2cccc3cccc(c23)C1=O)N1CCCCC1`, the inhibition was 53.9% (active).

With `CC(OC(=O)c1ccccc1NCCO)C(=O)Nc1ccnn1C(C)C` (stereo not given), the inhibition was 83.3% (active).

On to `CN(CCNC(=O)c1cc2c(-c3ccccc3F)nn(C)c2s1)C1CCCCC1`, for which the inhibition was 183% (active).

Consider `O=C(c1cc(-c2ccc(Cl)s2)nc2ccccc12)N1CCOCC1`, for which the inhibition is 83% (active).

Take `CCOC(=O)Cn1c(=O)n(Cc2ccc(OC)cc2)c(=O)c2cccnc21`: the inhibition was 730% [above what the read-out allows, likely interference] (active).

Take `CCN(C(=O)COC(=O)c1ccc(COc2ccc3c(C)cc(=O)oc3c2)cc1)C1CCS(=O)(=O)C1` (stereo not given): the inhibition was -0.6%.

Take `CCN(CC)CCCNC(=O)c1cc2c(=O)[nH]c3ccc(C)cc3c2s1`: the inhibition was 98.2% (active).

Consider `COc1cc2nc(N3CCN(C(=O)[C@@H]4CCCO4)CC3)nc(N)c2cc1OC`, for which the inhibition was 81.7% (active).

Take `COc1ccc(CNC(=O)c2c[nH]c3c(OC)cc(OC)cc3c2=O)cc1`: the inhibition was -3.81%.

On to `COc1ccc(-c2ccc(C(=O)NCCN3CCOCC3)c3occc23)c(C)c1`, for which the inhibition was 56.7% (active).

Consider `CCOC(=O)CSc1nc2c(c(=O)n(Cc3ccccc3Cl)c(=O)n2C)n1C`, for which the inhibition is 28.5% (active).

For `Cc1ccc(C2Nc3ccccc3C(=O)N2CCN2CCNC2=O)cc1` (stereo not given), the inhibition is -5.86%.

For `COC(=O)COc1cc(C)cc2oc(=O)c3c(c12)CCCC3`, the inhibition was 105% (active).

For the compound `CC(C)(C)OC(=O)NNc1c2ccccc2nc2ccccc12`, the inhibition is -5.25%.

For `C=CCNC(=O)c1ccc2c3n(nc2c1)-c1ccc(C)cc1CO3`, the inhibition is 160% (active).

Turning to `Cc1cc(C)c2c(n1)sc1c(=O)n(-c3ccccc3)c(=O)[nH]c12`, the inhibition is 62.5% (active).

As to `CC1(C(=O)NCc2ccc(F)c(F)c2)Cc2c(-c3ccc4c(c3)OCO4)ccnc2O1` (stereo not given), the inhibition was 108% (active).

As to `Cc1cc(C)c2nc3nc(C)cc(C)c3c(N)c2c1`, the inhibition was 22.9% (active).

Regarding `O=C(Nc1cccc2ccccc12)N1CCN(Cc2ccc3c(c2)OCO3)CC1`, the inhibition is 34.8% (active).

Turning to `CCCn1nc2cc(C(=O)NCc3ccccc3)ccc2c1OCC`, the inhibition was -3.32%.

Regarding `CCc1ccc(-c2cc(C(=O)NCc3ccco3)c3ccccc3n2)s1`, the inhibition is -5.16%.

Turning to `CCCn1c(=O)c(-c2ccccc2)c(O)c2ccccc21`, the inhibition was 75.9% (active).

`CCOc1ccc(-c2nnc(-c3ccco3)o2)cc1`: the inhibition is 65% (active).

With `C[C@H](O)[C@@H]1C(=O)N2CCc3c([nH]c4ccccc34)[C@@H]2C[C@@H]1N(C)C(=O)Nc1ccc(F)cc1`, the inhibition was 182% (active).

`COc1ccc2[nH]c3c(=O)n(Cc4ccco4)cnc3c2c1`: the inhibition was -2.61%.

As for `CC(C)Cn1c(N)c(C(=O)NCc2cccs2)c2nc3ccccc3nc21`, the inhibition was 29.6% (active).

For the compound `CNc1nc(-c2ccccc2)cc(-c2ccccc2)n1`, the inhibition is 73.9% (active).

Regarding `COc1ccc2c3c(c(=O)oc2c1OCC(=O)C(C)(C)C)CCCC3`, the inhibition was 51% (active).

As for `CCOC(=O)N1CCN(C(=O)c2cc3c(ccc4ccccc43)oc2=O)CC1`, the inhibition was -8.26%.

Take `COc1ccc(-c2cn3ccc(C)cc3n2)cc1`: the inhibition was -5%.

With `Cc1cc(C)nc(SCc2cn3c(C)cc(C)nc3n2)n1`, the inhibition is 69.3% (active).

With `CN(C)CCCn1c(N)c(C#N)c2nc(C#N)c(C#N)nc21`, the inhibition was 76.3% (active).

As to `COc1ccccc1NC(=O)COc1ccc(C(=O)OCC(=O)N(C(C)C)C(C)C)cc1OC`, the inhibition was -2.75%.

As for `CN1CCN(CCCNC(=O)c2ccc(/C=C3\Oc4ccccc4N(Cc4ccc(Cl)cc4)C3=O)cc2)CC1`, the inhibition was -4.56%.

Consider `CN(C(=O)COc1ccccc1)c1nnc(-c2ccncc2)s1`, for which the inhibition was 513% [above what the read-out allows, likely interference] (active).

As for `CC1(C(=O)NCc2ccco2)Cc2c(-c3ccc4c(c3)OCO4)ccnc2O1` (stereo not given), the inhibition was -4.87%.

For the compound `Cc1ccc2nc(-c3ccco3)c(Cc3cccc(Cl)c3)n2c1`, the inhibition is 63.6% (active).

`COCCCNC(=S)NCCNc1nc2cc(C)c(C)cc2cc1C#N`: the inhibition was 60.5% (active).

For the compound `COc1ccc2c(c1OC)C(=O)N(c1ncn[nH]1)C2`, the inhibition is 53% (active).

On to `Cc1ccsc1C(=O)N[C@@H](C)c1nnc2ccccn12`, for which the inhibition was 110% (active).

With `CN1C(=O)c2ccc(NC(=O)C3CCCCC3)cc2C1=O`, the inhibition is -2.4%.

For `Cc1ccc(NC(=O)CN(C)C(=O)COC(=O)c2nccnc2N)cc1`, the inhibition was -3.67%.

As to `CCOC(=O)NN1C(=O)c2ccccc2NC1c1cccc(O)c1` (stereo not given), the inhibition is 100% (active).

With `CC(C)(C)Nc1c(-c2cccs2)nc2ccccn12`, the inhibition is 114% (active).

With `CCOc1c2ccc(C(=O)NCc3ccc4c(c3)OCO4)cc2nn1C`, the inhibition was 68.1% (active).

On to `Cc1cc(=O)oc2c3c(cc(OCC(=O)NCC(O)c4ccccc4)c12)OC(C)(C)CC3` (stereo not given), for which the inhibition is 46.9% (active).

Take `COc1ccc2c(c1)cc1n2CCN=C1NN`: the inhibition was 89.8% (active).

For `Cn1cccc1-c1nc2ccccc2n1C`, the inhibition is 9.72%.

`Cn1nc(-c2ccc(Cl)cc2)c2cc(C(=O)NCc3ccco3)sc21`: the inhibition is 33.3% (active).

Consider `O=C(CCc1ccccc1)Nc1cccc(-c2nnc(-c3ccco3)o2)c1`, for which the inhibition was 69.8% (active).

For the compound `COc1ccc2oc(=O)c(C(=O)N3CCCC3)cc2c1`, the inhibition is 99.7% (active).

On to `CCCN(C(=O)CSc1nnc(N)s1)c1c(N)n(Cc2ccccc2)c(=O)[nH]c1=O`, for which the inhibition was 48% (active).

For `O=C(Nc1ncc2c(n1)-c1ccccc1OC2)c1ccc(Cl)cc1`, the inhibition is 82.3% (active).

Regarding `Cc1cc(C)c2nc(-c3ccco3)cc(C(=O)O)c2c1`, the inhibition was 2.96%.

Regarding `COc1ccc(C2C3=C(CCCC3=O)N(CC(=O)O)C3=C2C(=O)CCC3)cc1`, the inhibition is 107% (active).

`COc1ccccc1C(=O)Nc1ccc(OCC(=O)N2CCCCC2)cc1`: the inhibition was 137% (active).

For `O=C(NCCN1CCOCC1)c1ccc2c(c1)N(Cc1ccc(Cl)cc1)CCS2`, the inhibition was 48.2% (active).

In the case of `COC(=O)c1noc(C)c1-c1ccnn1C(=O)c1ccc(Cl)cc1`, the inhibition is 38.9% (active).

As to `CCc1c(C)c2ccc(OC3CCCCC3=O)cc2oc1=O` (stereo not given), the inhibition is 78% (active).

Turning to `CCCC/C=C/c1cccc2nncn12`, the inhibition was 54% (active).

`CC1=CC2=NC(=O)CC(C)(C(=O)N(CC(=O)NC(C)(C)C)Cc3ccccc3)N2C=C1` (stereo not given): the inhibition was 4.57%.

Turning to `CN(C(=O)c1ccccn1)c1nnc(-c2ccccn2)s1`, the inhibition is 520% [above what the read-out allows, likely interference] (active).

Take `Cc1cc(C)c2c(n1)nn1c(-n3ccnc3)cc(C)nc21`: the inhibition was -4.63%.
